This note sets out measurements from PubChem BioAssay.

In experiment [1] the test system is Plasmodium falciparum Sir2 (PF13_0152, Sir2A). Kind of experiment: Plasmodium falciparum Sir2A binding compounds – biochemical, small-molecule microarray, 635 nm fluorescence, primary screen (AID 1098).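 Also: score merges spot fluorescence intensity with its signal-to-noise ratio.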 The conditions noted are these: fluorescence 635 nm, higher = more signal.
A short description of experiment [2]: probe aDKK1 binding to arrayed compounds – biochemical, biotinylated probe, 635/667 nm fluorescence, primary screen (AID 1099).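 Also: score merges 667nm spot fluorescence with signal to noise across triplicate slides.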 The conditions noted are these: small-molecule microarray, higher = more signal.
Experiment [3] in a line: probe aCHRDL2 binding to arrayed compounds – biochemical, biotinylated probe, 635/667 nm fluorescence, primary screen (AID 1100). The conditions noted are these: small-molecule microarray, higher = more signal.
Experiment [4] is described as follows: change in splice reporter luminescence, either direction, cell-based, HEK293, spliceosome inhibition project, primary screen (AID 1101).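 Also: HEK293 cells carrying a splicing-competent luciferase reporter gene; test concentration not given here.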 The conditions noted are these: HEK293 splicing luciferase reporter, 24 h, higher = more signal, called active from +8 up or from −8 down. (In general: In a reporter assay the amount or activity of a reporter protein is the signal.)

Experiment [5] addresses Fibroblast growth factor 10 (Homo sapiens) (UniProt O15520). Kind of experiment: compounds binding fibroblast growth factor 10 – biochemical, small-molecule microarray, 635 nm fluorescence, primary screen (AID 1102). The conditions noted are these: FGF10 binding, fluorescence 635 nm, higher = more signal.
The subject of experiment [6] is glycogen synthase kinase-3 (GSK3A per assay name; protocol says GSK3B). Put plainly: compounds binding glycogen synthase kinase-3 – biochemical, small-molecule microarray, 635 nm fluorescence, GSK3A, primary screen (AID 1103). Also: the record names both GSK3A and GSK3B. The conditions noted are these: fluorescence 635 nm, higher = more signal.
The target in experiment [7] is Epidermal growth factor receptor (Homo sapiens) (UniProt P00533). Kind of experiment: compounds binding epidermal growth factor receptor – biochemical, small-molecule microarray, 635 nm fluorescence, primary screen (AID 1104).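 Also: score merges 667 nm emission intensity with spot signal to noise over triplicate slides.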 The conditions noted are these: EGFR binding, higher = more signal.
Epidermal growth factor receptor (Homo sapiens), sequence (P00533 whole entry, looked up): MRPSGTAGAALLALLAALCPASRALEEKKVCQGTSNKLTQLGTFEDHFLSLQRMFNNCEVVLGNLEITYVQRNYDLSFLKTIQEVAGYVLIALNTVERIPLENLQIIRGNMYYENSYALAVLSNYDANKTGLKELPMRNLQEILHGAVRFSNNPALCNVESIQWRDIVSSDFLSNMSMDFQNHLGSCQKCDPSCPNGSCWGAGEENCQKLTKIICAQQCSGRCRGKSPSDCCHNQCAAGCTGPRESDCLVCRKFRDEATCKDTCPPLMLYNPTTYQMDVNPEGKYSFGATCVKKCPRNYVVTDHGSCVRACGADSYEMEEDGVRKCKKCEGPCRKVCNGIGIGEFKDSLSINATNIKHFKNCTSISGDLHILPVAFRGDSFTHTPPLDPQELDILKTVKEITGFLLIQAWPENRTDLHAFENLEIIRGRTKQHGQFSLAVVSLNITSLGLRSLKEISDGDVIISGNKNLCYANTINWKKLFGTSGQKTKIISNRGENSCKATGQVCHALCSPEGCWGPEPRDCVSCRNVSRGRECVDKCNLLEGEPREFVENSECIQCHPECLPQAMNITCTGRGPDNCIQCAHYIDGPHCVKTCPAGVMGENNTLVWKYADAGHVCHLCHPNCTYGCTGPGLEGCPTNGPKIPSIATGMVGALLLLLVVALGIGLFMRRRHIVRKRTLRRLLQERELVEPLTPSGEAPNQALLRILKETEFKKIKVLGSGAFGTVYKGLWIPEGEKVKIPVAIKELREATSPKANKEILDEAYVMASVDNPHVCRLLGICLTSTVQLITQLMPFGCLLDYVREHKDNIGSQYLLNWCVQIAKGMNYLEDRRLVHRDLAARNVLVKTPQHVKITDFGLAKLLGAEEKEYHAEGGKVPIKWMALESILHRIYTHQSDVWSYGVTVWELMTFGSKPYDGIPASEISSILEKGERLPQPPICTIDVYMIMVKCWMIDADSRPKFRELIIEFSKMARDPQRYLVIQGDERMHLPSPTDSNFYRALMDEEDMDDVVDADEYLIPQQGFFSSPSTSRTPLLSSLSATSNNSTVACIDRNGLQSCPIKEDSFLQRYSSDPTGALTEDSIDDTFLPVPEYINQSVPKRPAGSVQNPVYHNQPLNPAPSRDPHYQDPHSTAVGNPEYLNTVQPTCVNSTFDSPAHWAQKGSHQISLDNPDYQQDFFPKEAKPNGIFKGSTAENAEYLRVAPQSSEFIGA
For experiment [8], the target named is Follistatin-related protein 3 (Homo sapiens) (UniProt O95633). Kind of experiment: compounds binding follistatin-related protein 3 – biochemical, small-molecule microarray, 635 nm fluorescence, primary screen (AID 1105).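 Also: score merges emission near 667 nm and signal to noise per printed spot across three slides.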 The settings on record: FSTL3 binding, higher = more signal.
Follistatin-related protein 3 (Homo sapiens), sequence (O95633 whole entry, looked up): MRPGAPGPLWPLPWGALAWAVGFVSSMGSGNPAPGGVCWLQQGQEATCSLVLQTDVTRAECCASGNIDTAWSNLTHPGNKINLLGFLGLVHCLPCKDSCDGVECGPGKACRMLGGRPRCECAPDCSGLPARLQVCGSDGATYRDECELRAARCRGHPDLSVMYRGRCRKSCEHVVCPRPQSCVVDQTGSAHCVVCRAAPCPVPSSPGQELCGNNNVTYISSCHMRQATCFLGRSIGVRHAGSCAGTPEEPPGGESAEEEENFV
Experiment [9] has as its target Dickkopf-related protein 1 (Homo sapiens) (UniProt O94907). Kind of experiment: small molecules binding DKK1 protein – biochemical, small-molecule microarray, 635 nm fluorescence scan, primary screen (AID 1106).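 Also: score merges emission near 667 nm with signal to noise over three replicate slides.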 The conditions noted are these: higher = more signal.
In experiment [10] the test system is Inhibin beta A chain (activin A). Kind of experiment: small molecules binding activin A – biochemical, small-molecule microarray, 635 nm fluorescence scan, primary screen (AID 1107).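 Also: mouse activin A protein probed at 4.33 µg/mL on printed slides; score merges bound-protein fluorescence near 667 nm with spot signal-to-noise.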 The settings on record: INHBA, higher = more signal.
Experiment [11] relates to Human papillomavirus type 1a protein E7 (residues 44-93). Kind of experiment: small molecules binding HPV E7 44-93 – biochemical, small-molecule microarray, residues 44-93, 635 nm fluorescence, primary screen (AID 1108).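 Also: E7 fragment applied at 1 µg/mL in TBST for 1 h at 4 C; score combines spot fluorescence with its signal to noise ratio.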 The settings on record: fluorescence 635 nm, higher = more signal.
Experiment [12] is described as follows: hepatitis C replication reporter changes, two-sided – Huh7 cells, luciferase reporter, HCV replication inhibitor project, primary screen (AID 1109).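 Also: huh7 hepatoma cells harbouring a luciferase neomycin HCV replicon reporter; luciferase luminescence as measure of HCV replicon replication; test concentration not given here.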 The settings on record: Huh7 HCV replicon luciferase reporter, 48 h; higher = more signal.
The target in experiment [13] is Left-right determination factor 2 (Homo sapiens) (UniProt O00292). Put plainly: small molecules binding LEFTY2 protein – biochemical, small-molecule microarray, 635 nm fluorescence scan, primary screen (AID 1110). The conditions noted are these: higher = more signal.
Left-right determination factor 2 (Homo sapiens), sequence (O00292 whole entry, looked up): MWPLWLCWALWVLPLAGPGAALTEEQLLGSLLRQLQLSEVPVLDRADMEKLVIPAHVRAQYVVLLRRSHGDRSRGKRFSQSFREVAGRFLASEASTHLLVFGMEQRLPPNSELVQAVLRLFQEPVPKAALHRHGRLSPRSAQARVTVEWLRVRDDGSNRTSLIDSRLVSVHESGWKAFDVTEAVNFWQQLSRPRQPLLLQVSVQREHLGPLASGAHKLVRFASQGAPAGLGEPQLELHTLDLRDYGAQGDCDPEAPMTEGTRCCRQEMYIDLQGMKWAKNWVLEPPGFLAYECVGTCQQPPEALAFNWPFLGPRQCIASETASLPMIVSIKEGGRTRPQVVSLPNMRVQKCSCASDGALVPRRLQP
Experiment [14] addresses Calmodulin-1 (Homo sapiens) (UniProt P0DP23). Put plainly: small molecules binding calmodulin-1 with EGTA – biochemical, small-molecule microarray, Cy5-labelled CALM1, profiling panel (AID 1111).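 Also: labelled calmodulin applied in Tris saline Tween buffer holding calcium plus EGTA and DTT.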 The settings on record: Cy5-CALM1 binding fluorescence, higher = more signal.
Experiment [15] has the same target. Kind of experiment: small molecules binding Ca-loaded calmodulin-1 – biochemical, small-molecule microarray, Cy5-labelled CALM1, plus calcium, artefact control for SMM control-protein annotation, profiling panel (AID 1112).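 Also: score merges spot fluorescence with signal to noise from triplicate slides.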 The conditions noted are these: Cy5-CALM1 binding fluorescence, higher = more signal.
Experiment [16] can be described thus: probe aWnt5a binding to arrayed compounds – biochemical, biotinylated probe, 635/667 nm fluorescence, primary screen (AID 1113).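 Also: score merges 667 nm fluorescence intensity with signal-to-noise per printed feature.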 The settings on record: small-molecule microarray, higher = more signal.
The nature of experiment [17]: probe aShh binding to arrayed compounds – biochemical, biotinylated probe, 635/667 nm fluorescence, primary screen (AID 1114).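 Also: probe is biotin-labelled aShh protein from a stem cell growth factor screen; measures binding of labelled protein to compounds printed on the slide; score merges feature fluorescence at 667 nm with signal-to-noise.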 The settings on record: small-molecule microarray, higher = more signal.
A short description of experiment [18]: probe aNog binding to arrayed compounds – biochemical, biotinylated probe, 635/667 nm fluorescence, primary screen (AID 1115).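 Also: probe is biotinylated aNog protein used at 0.15 µg/mL for 1 h at 4 C; z-score combines 667 nm fluorescence of each spot with its signal to noise.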 The settings on record: small-molecule microarray, higher = more signal.
Experiment [19] has as its target Torsin-1A-interacting protein 1 (Homo sapiens) (UniProt Q5JTV8). Kind of experiment: compound microarray binding of lysate hLAP1 – cell lysate, small-molecule microarray, COS7 lysate, 635/667 nm fluorescence, primary screen (AID 1116). The settings on record: 635 nm fluorescence, higher = more signal.
The target in experiment [20] is Alpha-bungarotoxin (Bungarus multicinctus) (UniProt P60615). Put plainly: compounds binding labelled alpha-BTX control protein – biochemical, small-molecule microarray, Alexa647 label, 635/667 nm fluorescence, artefact control for SMM control protein annotation, profiling panel (AID 1117). The settings on record: alpha-BTX-A647 binding fluorescence, higher = more signal.
Alpha-bungarotoxin (Bungarus multicinctus), sequence (P60615 whole entry, looked up): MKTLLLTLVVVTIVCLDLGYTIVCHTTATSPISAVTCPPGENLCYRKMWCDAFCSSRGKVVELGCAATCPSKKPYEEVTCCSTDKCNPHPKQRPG

Calls of active or inactive are those of the source.

Torsin-1A-interacting protein 1 (Homo sapiens), sequence (Q5JTV8 whole entry, looked up): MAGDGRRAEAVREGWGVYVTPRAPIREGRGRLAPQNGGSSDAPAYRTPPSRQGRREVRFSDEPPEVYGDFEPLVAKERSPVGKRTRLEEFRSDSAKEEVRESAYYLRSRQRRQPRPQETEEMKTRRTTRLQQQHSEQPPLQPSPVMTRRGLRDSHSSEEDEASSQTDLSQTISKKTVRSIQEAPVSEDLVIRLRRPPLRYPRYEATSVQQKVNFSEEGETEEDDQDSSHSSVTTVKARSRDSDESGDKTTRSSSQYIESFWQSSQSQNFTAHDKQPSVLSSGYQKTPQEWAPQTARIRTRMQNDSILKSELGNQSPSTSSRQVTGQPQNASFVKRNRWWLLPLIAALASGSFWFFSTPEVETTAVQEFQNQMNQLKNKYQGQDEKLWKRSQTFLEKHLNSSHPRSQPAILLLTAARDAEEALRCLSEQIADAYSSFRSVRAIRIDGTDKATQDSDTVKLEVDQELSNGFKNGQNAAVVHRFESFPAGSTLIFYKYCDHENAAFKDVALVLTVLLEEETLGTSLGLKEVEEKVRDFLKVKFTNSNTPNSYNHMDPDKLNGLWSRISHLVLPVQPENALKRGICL
Fibroblast growth factor 10 (Homo sapiens), sequence (O15520 whole entry, looked up): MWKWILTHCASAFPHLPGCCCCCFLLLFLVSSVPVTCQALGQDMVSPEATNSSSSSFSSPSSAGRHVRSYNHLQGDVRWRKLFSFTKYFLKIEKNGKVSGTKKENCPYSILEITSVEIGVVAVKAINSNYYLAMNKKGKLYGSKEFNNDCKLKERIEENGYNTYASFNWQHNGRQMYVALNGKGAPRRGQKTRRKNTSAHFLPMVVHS
Dickkopf-related protein 1 (Homo sapiens), sequence (O94907 whole entry, looked up): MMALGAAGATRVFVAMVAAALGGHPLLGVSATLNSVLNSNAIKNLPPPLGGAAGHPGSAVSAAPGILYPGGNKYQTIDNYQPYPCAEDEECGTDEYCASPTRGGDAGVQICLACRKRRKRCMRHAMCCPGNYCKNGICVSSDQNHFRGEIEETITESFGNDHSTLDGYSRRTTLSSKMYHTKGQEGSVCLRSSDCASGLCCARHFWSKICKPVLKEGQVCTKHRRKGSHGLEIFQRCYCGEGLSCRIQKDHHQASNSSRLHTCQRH

For `CCCNC(=O)[C@@]1(C)c2ccccc2C(=O)N(Cc2ccc(OC(F)(F)F)cc2)[C@H]1c1ccc(CO)cc1`, the composite z-score in experiment [1] was 1.57; in experiment [2], 0.0743; in [3], 0.666; in experiment [5], 0.0672; in experiment [6], 0.0816; in experiment [7], -1.02. Further, the composite z-score was -0.401 in experiment [8]; -0.977 in experiment [9]; 0.427 in experiment [10]; -0.481 in experiment [11]; -0.808 in experiment [13]; 0.149 in experiment [14]. In addition, the composite z-score is -0.124 in [15]; -0.0685 in [16]; -0.222 in [17]; 0.597 in experiment [18]; 1.28 in [19]; 0.0855 in [20]. Besides, the z-score in [4] is -0.129 (inactive); in experiment [12], -0.16.

With `C=CCNC(=O)[C@@H]1[C@H]2C(=O)O[C@H](c3ccccc3)[C@H](c3ccccc3)N2[C@H](c2ccccc2OCCO)[C@@]12C(=O)N(C(=O)OCCOC)c1ccc(C#CCC(C(=O)OC)C(=O)OC)cc12`, the composite z-score worked out at 1.89 in experiment [1]; 2 in [2]; 1.09 in experiment [3]; 1.43 in [5]; 1.31 in experiment [6]; 1.25 in experiment [7]. For the same compound, the composite z-score in [8] is 1.5; in experiment [9] it was 1.34; in [10], 1.33; in [11] it was 1.12; in [13], 1.47; in experiment [14], 2.23. The composite z-score is 1.01 in experiment [15]; 0.826 in experiment [16]; 2.18 in [17]; 2.79 in [18]; 2.74 in experiment [19]; 3.06 in experiment [20]. The figures for the z-score in [4] and in experiment [12] were -0.235 (inactive) and -2.59, respectively.

Consider `Cc1ccc(S[C@]2(C(=O)NCCCN(C)C)CC(=O)N(C(C)C)[C@@H]2c2ccc(CO)cc2I)cc1`, for which the composite z-score is 1.37 in [1]; 0.17 in experiment [2]; 0.789 in experiment [3]; -0.238 in experiment [5]; -0.627 in experiment [6]; -0.228 in experiment [7]. For the same compound, the composite z-score in [8] was -0.137; in experiment [9], -0.827; in experiment [10] it was 1.1; in [11] it was -0.257; in experiment [13] it was -0.829; in experiment [14] it was 0.314. The composite z-score is 0.344 in experiment [15]; -0.0748 in experiment [16]; -0.0035 in experiment [17]; -0.487 in experiment [18]; 0.309 in experiment [19]; 0.397 in [20]. In addition, the z-score in [4] was -1.44 (inactive); in experiment [12], -2.53.

With `C[C@]1(C(=O)NCC(F)(F)F)c2ccccc2C(=O)N(Cc2cc(F)cc(C(F)(F)F)c2)[C@H]1c1ccc(CO)cc1`, the composite z-score in experiment [1] was 1.54; in experiment [2], 1.64; in [3] it was 0.572; in experiment [5], 0.257; in [6], -0.12; in experiment [7] it was 0.0376. The composite z-score in [8] was -0.66; in experiment [9], -0.609; in experiment [10], -0.461; in experiment [11], 1.05; in [13], -0.977; in experiment [14], 1.6. The composite z-score is 0.302 in [15]; -0.224 in [16]; 0.0024 in [17]; 0.452 in experiment [18]; 0.729 in experiment [19]; 0.0035 in experiment [20]. The values for the z-score in [4] and in experiment [12] were -0.633 (inactive) and -0.906, respectively.

As for `O=C1C2C=CC(C(O)CCc3ccccc3)N(Nc3ccccc3)C2C(=O)N1c1ccccc1` (stereo not given), the composite z-score in experiment [1] is 0.692; in experiment [2], 1.18; in experiment [3], 1.29; in experiment [5], 0.714; in experiment [6] it was 1.26; in experiment [7], -0.0133. Further, the composite z-score in [8] was 0.425; in [9], -0.194; in experiment [10] it was 0.205; in experiment [11], 0.0852; in experiment [13] it was -0.231; in experiment [14], 2.65. Moreover, the composite z-score in experiment [15] amounted to 1.4; in [16] it was 0.0797; in experiment [17], 0.382; in [18], 1.11; in experiment [19], 2.2; in [20], 3.09. Besides, the z-score in experiment [4] is 0.35 (inactive); in [12], 0.123.

For `C=CCN1C(=O)[C@]2(Cc3ccccc31)N=C(c1ccc(OCCCO)cc1)O[C@@H]2c1ccccc1`, the composite z-score in experiment [1] is 0.733; in [2], 0.779; in experiment [3] it was 0.922; in experiment [5] it was 1.43; in [6], 0.881; in [7], -0.0128. Besides, the composite z-score was 0.439 in experiment [8]; 0.998 in experiment [9]; 1.27 in experiment [10]; 1.41 in [11]; 0.319 in experiment [13]; 0.731 in experiment [14]. The composite z-score was -0.313 in experiment [15]; 0.219 in experiment [16]; -0.108 in [17]; 0.431 in [18]; 1.75 in experiment [19]; 0.152 in experiment [20]. For the same compound, the z-score was 0.105 (inactive) in experiment [4] and -2.74 in [12].
